From PubChem BioAssay (EPA / NIEHS)
Where “and” joins values, the source holds several entries; their conditions need not be identical. Equal values may be shown once. The source holds several records for some structures; these can differ, active in one and inactive in another. Calls of active or inactive are those of the source. Rule for the calls: active = hit-call score of the fitted dose curve at least 0.9, where 1 is the maximum; inactive = score below 0.9.

Assay: ATG_ERE_CIS: Attagene CIS-FACTORIAL HepG2 Assay for Estrogen Response Element (ERE) (AID 2282940)
Conditions: HepG2 ERE cis-reporter, Attagene RNA transcript; actives raise or lower the signal
Procedure: ATG_CIS is a cell-based, multiplexed-readout assay that uses HepG2, a human liver cell line, with measurements taken at 24 hours after chemical dosing in a 24-well plate.ATG_ERE_CIS is one of 52 assay component(s) measured or calculated from the ATG_CIS assay. It is designed to make measurements of mRNA induction, a form of inducible reporter, as detected with fluorescence intensity signals by Reverse transcription polymerase chain reaction (RT-PCR) and Capillary electrophoresis technology.Data from the assay component ATG_ERE_CIS was analyzed into 1 assay endpoint. This assay endpoint, ATG_ERE_CIS, was analyzed with bidirectional fitting relative to DMSO as the negative control and baseline of activity. Using a type of inducible reporter, measures of mRNA for gain or loss-of-signal activity can be used to understand the reporter gene at the transcription factor-level as they relate to the gene ESR1. Furthermore, this assay endpoint can be referred to as a primary readout, because this assay has produced multiple assay endpoints where this one serves a reporter gene function. To generalize the intended target to other relatable targets, this assay endpoint is annotated to the nuclear receptor intended target family, where the subfamily is steroidal.
Human liver HepG2 cells are transiently transfected with multiple reporter transcription units (MRTUs) in 6-well plates using FuGene 6 reagent (Roche; 3 ml FuGene/1 mg DNA). The MRTU constructs are regulated by a cis-regulating element (promoter). […] A major difference between the CIS and TRANS system is that in CIS activities of endogenous TFs are measured, whereas the TRANS assay evaluates changes in activities of exogenous, chimeric NR-Gal4 proteins. […] At the end of 24 hour incubation, total RNA was isolated using TriZol reagent (Invitrogen). The isolated RNA is then reverse-transcribed using oligo(dT) primer and Mo-MLV reverse transcriptase (Invitrogen) with DNAse I (Ambion) treatment for 30 min. The one-tenth of the produced cDNA was amplified by PCR using Taq DNA polymerase (Invitrogen) and two reporter sequence-specific primers. The PCR products were fluorescently labeled by primer extension with 6-arboxyfluorescein (6-FAM) 5'-labeled reporter sequence-specific primer (2 min at 95 C, 20 s at 68 C and 10 min at 72 C) and these products were digested with 5U of HpaI (New England Biolabs) for 2h at 37 C. The fragments were purified using Qiaquick PCR columns (Qiagen), analyzed on an ABI 3130xL genetic analyzer (Applied Biosystems) with peak positions identified by using a set of X-rhodamine (ROX)-labeled MapMarker1000 molecular weight standards (BioVentures). The raw capillary electrophoresis data was processed using Attagraph software (Attagene).
For `c1cc2ccc3cccc4ccc(c1)c2c34`, the outcome was “inactive”.
For `CCC(C)c1cc([N+](=O)[O-])cc([N+](=O)[O-])c1O` (stereo not given), the outcome was “inactive”.
For `ClC1=C(Cl)[C@]2(Cl)[C@@H]3[C@@H](Cl)[C@H]4O[C@H]4[C@@H]3C1(Cl)C2(Cl)Cl`, the outcome was “inactive”.
With `O=C(NC(=O)c1c(F)cccc1F)Nc1cc(Cl)c(OC(F)(F)C(F)F)c(Cl)c1` the outcome was “inactive”.
For `C1CC2OC2CC1C1CO1` (stereo not given), the outcome was “inactive”.
With `Cc1cccc([N+](=O)[O-])c1` the outcome was “inactive”.
With `Cc1ccc(O)c(C)c1` the outcome was “inactive”.
In the case of `O=C(O)C(F)(F)C(F)(F)C(F)(F)C(F)(F)C(F)(F)C(F)(F)C(F)(F)C(F)(F)F`, the AC50 is reported as 39.4 µM (active) and 38.2 µM (active) and 15.2 µM (active).
For `Cc1ccccc1[N+](=O)[O-]`, the outcome was “inactive”.
In the case of `N#Cc1ccc(N(CC(N)=O)CC(F)(F)F)cc1C(F)(F)F`, the outcome is reported as “inactive”.
For `OCC(O)CO`, the AC50 was 76.6 µM (active) and the outcome was “inactive”.
For `Clc1ccc(Cl)cc1`, the outcome was “inactive”.
In the case of `CCC(C)(c1ccc(O)cc1)c1ccc(O)cc1`, the AC50 is reported as 198 nM (active) [middle of 4 runs].
With `ClC1=C(Cl)[C@]2(Cl)[C@@H]3[C@@H]4C[C@@H]([C@H]5O[C@@H]45)[C@@H]3[C@@]1(Cl)C2(Cl)Cl` the AC50 was 1.04 µM (active).
With `NS(=O)(=O)C(F)(F)C(F)(F)C(F)(F)C(F)(F)C(F)(F)C(F)(F)C(F)(F)C(F)(F)F` the AC50 was 14.2 µM (active) and 38.2 µM (active) and 5.74 µM (active).
In the case of `Clc1ccc(C(Cl)(Cl)Cl)cc1`, the outcome is reported as “inactive”.
For `c1ccc(-c2ccccc2)cc1`, the AC50 was 81.8 µM (active).
For `COc1ccc(O)c(C(C)(C)C)c1`, the outcome was “inactive”.
For `CCOCCOC(C)=O`, the outcome was “inactive”.
For `Oc1c(Cl)c(Cl)c(Cl)c(Cl)c1Cl`, the AC50 was 13.4 µM (active) and the outcome was “inactive”.
For `CCC(=O)O[C@H]1CC[C@H]2[C@@H]3CCC4=CC(=O)CC[C@]4(C)[C@H]3CC[C@]12C`, the AC50 was 9.04 nM (active) and 9.14 nM (active) and 8.84 nM (active).
With `O=C(O)C(F)(F)C(F)(F)C(F)(F)C(F)(F)C(F)(F)F` the outcome was “inactive”.
With `O=S(=O)(O)C(F)(F)C(F)(F)C(F)(F)C(F)(F)C(F)(F)C(F)(F)F` the AC50 was 100 µM (active) and 150 µM (active) and the outcome was “inactive”.
In the case of `CCOP(=S)(OCC)SCSC(C)(C)C`, the AC50 is reported as 29.7 µM (active) and 5.91 µM (active).
With `CCCCCCCCCC[N+](C)(C)CCCCCCCCCC` the outcome was “inactive”.
With `C=CC(N)=O` the outcome was “inactive”.
With `O=C(O)C(F)(F)C(F)(F)C(F)(F)C(F)(F)C(F)(F)C(F)(F)C(F)(F)C(F)(F)C(F)(F)F` the outcome was “inactive”.
In the case of `CC(C)(O)C(=O)Nc1ccc([N+](=O)[O-])c(C(F)(F)F)c1`, the outcome is reported as “inactive”.
In the case of `Oc1ccc(C(c2ccc(O)cc2)(C(F)(F)F)C(F)(F)F)cc1`, the AC50 is reported as 127 nM (active) [middle of 4 runs].
In the case of `O=C(NC(=O)c1cc(F)c(F)cc1Cl)Nc1cc(F)ccc1N1CCC(C(=O)O)CC1`, the outcome is reported as “inactive”.
In the case of `CCSC(=O)N(CC)C1CCCCC1`, the outcome is reported as “inactive”.
In the case of `Nc1ccc(-c2ccc(N)cc2)cc1`, the AC50 is reported as 33.2 µM (active).
In the case of `CC(c1ccc(O)cc1)(c1ccc(O)cc1)c1ccc(O)cc1`, the AC50 is reported as 0.0955 µM (active).
With `ClC1=C(Cl)[C@]2(Cl)[C@@H]3[C@H]4C[C@H]([C@@H]5O[C@H]45)[C@@H]3[C@@]1(Cl)C2(Cl)Cl` the AC50 was 0.279 µM (active).
For `CC#Cc1cc(C)nc(Nc2ccccc2)n1`, the outcome was “inactive”.
For `CN(C)CCO`, the outcome was “inactive”.
In the case of `O=S(=O)(O)C(F)(F)C(F)(F)C(F)(F)C(F)(F)F`, the outcome is reported as “inactive”.
